Screens (PubChem BioAssay)
LASV entry inh: qHTS for Inhibitors of binding or entry into cells for Lassa Virus. Potency, µM (highest dose often 37.9 µM), for the others: at the top dose activity change, negative = inhibition, hits mostly inhibitors. Lassa virus pseudotype entry inhibition, cell reporter. hit rate 1.2% among 300,000; calls by dose curve; tested in HEK293 cells; also: potency is read from the fitted curve at half-maximal effect; % is scaled to controls: 0 for no effect and ±100 for the full control effect; nearly all actives have a fitted effect of over 50% in size
HCMV antiviral: qHTS Assay for inhibitors of the human cytomegalovirus (HCMV) | HFF cells, HCMV-luciferase reporter, 72 h; hits give low values | activity change, negative = inhibition, % at 57.5 µM | hit rate 4.5% among 410,000 | AID 1259415, 2018; in the data active = activity change below about -60%; inconclusive = no clear call, values can overlap the other calls; inactive = above about -39%; also: % is scaled to controls: 0 for no effect and ±100 for the full control effect
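Steps: HFFs plated, 16 h 37C; compounds added; HCMV-luciferase added to MOI 1 PFU/cell; 72 h 37C; OneGlo reagent, 5 min room temperature; luminescence read, normalized to controls.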
FMDV inh: High Throughput Screening for Foot and Mouth Disease Virus Antivirals. Potency, µM (series often up to 57.9 µM), without a hit: at the top dose activity change, negative = inhibition, most hits filed as inhibitors. FMDV antiviral cell-based qHTS. hit rate 1.2% among 410,000; calls by dose curve; tested in HEK293T cells; also: read-out not given here; potency is read from the fitted curve at half-maximal effect; % is scaled to controls: 0 for no effect and ±100 for the full control effect; nearly all actives have a fitted effect of over 45% in size
MARV entry inh: qHTS for inhibitors of binding or entry into cells for Marburg Virus | Potency, µM (top dose mostly 37.8 µM), inactives show at the highest dose activity change, negative = inhibition, actives largely listed as inhibitors | hit rate 1.8% among 300,000 | AID 540276, 2011 | Marburg virus pseudotyped entry inhibition, cell reporter; calls by dose curve; tested in HEK293 cells; also: potency is read from the fitted curve at half-maximal effect; % is scaled to controls: 0 for no effect and ±100 for the full control effect
SARS PLpro yeast: qHTS of Yeast-based Assay for SARS-CoV PLP; S. cerevisiae expressing SARS-CoV PLpro, growth rescue; hit rate 0.19% among 330,000; Potency, µM (highest dose often 32.9 µM), for inactives: at the highest dose activity, positive = growth rescue, actives largely listed as activators; AID 485353, 2010; calls by dose curve; also: potency is read from the fitted curve at half-maximal effect; 0% is about no effect; nearly all actives have a fitted effect of over 55% in size
HCV inhibitor: qHTS Assay for Inhibitors of Hepatitis C Virus (HCV); Huh7.5.1 HCVcc-Cre infection, luciferase reporter, 44 h; Potency, µM (top dose mostly 41.8 µM), without a hit: top-dose activity change, negative = inhibition, actives largely listed as inhibitors; AID 651820, 2012; hit rate 3.4% among 340,000; active = well fitted inhibition curve with a large enough effect; inconclusive = small, poorly fitted or top-dose-only effect, or another doubt; inactive = no such curve, though single readings can be large or run the other way; also: potency is read from the fitted curve at half-maximal effect; % is scaled to controls: 0 for no effect and ±100 for the full control effect
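HCVcc-Cre virus at an moi near 0.5 was added right after compound to cells cultured 4 h from seeding (1,000 cells/well). Luciferase activity was determined 44 h later, 15 min after substrate addition at RT.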
* marks the source's active call; other numbers are inactive results; ? = inconclusive; . = not tested or not shown; + = active, no number; ! = not confirmed by another sample; [ ] = remark or other dose. Hits are enriched below; roughly 8% of the tested compounds scored in any of these assays.

SMILES	LASV entry inh	HCMV antiviral	FMDV inh	MARV entry inh	SARS PLpro yeast	HCV inhibitor
CCCCOc1ccc(CSCCN)cc1Cl	.	-3.4	42.9%	.	-1.2%	?
C#C[C@]1(O)CC[C@H]2[C@H]3CCC4=Cc5oncc5C[C@]4(C)[C@@H]3CC[C@]21C	.	.	-29.9%	20.6µM*	.	.
Cc1cc(C)cc(NC(=O)CCCn2c3ccccc3c(=O)c3ccccc32)c1	?	-77.4*	?	.	.	.
Cc1oc(-c2cccc(Cl)c2)nc1CN1CCCC(C(=O)NCc2ccc(Cl)cc2)C1 (stereo not given)	24.2%[46.1 µM]	3.6	?	1.2%[46.1 µM]	.	.
Cn1c(O)c(C(=Nc2ccccc2)SCc2ccccc2Cl)c(=O)n(C)c1=O	-16.6%	-64.9*	?	?	1.3%	-17.5%
COC(=O)c1cc(Br)c(=O)n(CCN2CCCCC2)c1	-1.2%	15.7	6.3%	0.0%	1.1%	-2.1%
COC(=O)c1ccccc1NC(=O)CSc1nnc2cc(C)c3cc(C)cc(C)c3n12	-8.1%[46.1 µM]	-3.6	-15.7%	5.2%[46.1 µM]	.	.
C/C(N)=C(/C#N)C(=O)CSc1nc2cc(Cl)ccc2s1	68.4%[14.3 µM]	-20.5	-26.8%	1.5%	-17.5%	8.91µM*
OCC1OC(n2cnc3c(Cl)ncnc32)C(O)C1O (stereo not given)	.	.	-11.2%	.	.	.
COc1ccc(/C=N/N2CCOCC2)cc1OCc1ccccc1	3.8%	?	-3.7%	-2.9%[46.1 µM]	-0.4%	1.2%
COc1ccc(-c2nn(-c3ccccc3)cc2/C=N/O)cc1OC	.	-20.6	-6.2%	.	-2.4%	?
C=C(C(=O)c1ccccc1)C(C)CC(=O)c1ccccc1 (stereo not given)	?	-82.3*	28.2µM*	?	-59.3%	?
CCC[C@H]1[C@@H](NS(=O)(=O)c2ccc(C(F)(F)F)cc2)CC[C@@]23CCCN2C(=O)CCC[C@@H]13	.	-12.8	.	.	.	.
O=C(Nc1ccc(Cl)c(Cl)c1)c1ccc(Cn2cc(Cl)cn2)cc1	.	-23.8	23.9%	1.3%	-90.9%	?
Cc1nc2sc(C(=O)Nc3ccc(F)cc3)c(N)c2c(-c2ccc(Br)cc2)c1C(=O)Nc1ccc(Cl)cc1	-0.3%[46.1 µM]	27.7	9.6%	?	.	.
CCOC(=O)C1=C(C)NC(=S)NC1c1ccco1 (stereo not given)	-2.0%[46.1 µM]	53.1	-21.0%	16.3%[46.1 µM]	-0.6%	-8.5%
Cc1cc(Nc2ccc(C(C)C)cc2)nc(-n2nc(C)cc2C)n1	?	-91.5*	-23.6%	.	.	.
c1ccc(C2NCCc3c2[nH]c2ccccc32)cc1 (stereo not given)	.	.	.	22.5%[14.2 µM]	.	.
Cc1cccc2cc(CN(Cc3ccco3)C(=O)c3cccs3)c(=O)[nH]c12	-10.3%	-98.7*	0.0%	-8.0%	3.5%	-2.2%
CN(C)c1ccc(/C=N/NC(=O)CCc2c[nH]c3ccccc23)cc1	2µM*	-0.6	10.4%	?	0.8%	-11.2%
O=C(COc1ccc(Br)cc1Cl)NC1CCN(Cc2ccccc2)CC1	?	8.0	-22.1%	-19.2%[46.1 µM]	-6.5%	11.2µM*
CC(=O)Nc1ccc(NC(=O)C2CCCN2C(=O)Nc2ccccc2[N+](=O)[O-])cc1 (stereo not given)	11.6%	1.5	-10.5%	-1.7%[46.1 µM]	0.4%	2.2%
CCn1c(C)nc2cc(C(=O)NNC(=S)Nc3ccccc3)ccc21	4.47µM*	?	2.4%	?	0.2%	-0.1%
COC(=O)c1cccc(-c2cc(Cl)c3c(c2)CC(CNC(=O)c2cccnc2)O3)c1 (stereo not given)	.	.	-16.3%	.	.	.
CCOc1ccc(C(=O)/C=C/c2cn(CC(O)CN3CCc4ccccc43)c3ccccc23)cc1 (stereo not given)	?	-22.8	-13.9%	?	.	.
SMILES	LASV entry inh	HCMV antiviral	FMDV inh	MARV entry inh	SARS PLpro yeast	HCV inhibitor
COc1ccccc1OCC(=O)Nc1cc(S(=O)(=O)N2CCCCC2)ccc1N1CCCCC1	?	-36.9	?	?	11.5%	25.1µM*
O=C(c1ccc(S(=O)(=O)Nc2ccccc2F)cc1)N1CCN(c2ccccn2)CC1	.	-25.7	?	.	2.9%	4.47µM*
COC(=O)C(c1ccccc1)(c1cn(C)c2ccccc12)C(Nc1ccc(OC)cc1)c1ccccc1 (stereo not given)	.	-5.1	.	.	.	.
Cc1cc(Cl)cc(C)c1OCCn1ccnc1	3.55µM*	?	-22.0%	1.26µM*	-1.9%	-5.7%
Cn1c(=O)n(C)c2cc(N3CCOCC3)c(NS(=O)(=O)c3ccc(Br)cc3)cc21	-7.6%[46.1 µM]	-4.7	-22.2%	20.3%[46.1 µM]	.	.
CCC(Cn1nnc2ccccc2c1=O)NC(=O)Nc1ccc(C)c(C)c1 (stereo not given)	6.9%[46.1 µM]	26.9	4.7%	2.3%[46.1 µM]	.	.
Cc1cccc(NC(=O)c2cc(NC(=O)C3CCCCC3C(=O)O)ccc2N2CCOCC2)c1 (stereo not given)	11.6%	-6.5	13.7%	1.9%	-3.0%	.
COc1cc(/C=N/NC(=O)CN2CCCCC2)ccc1OCc1ccc(Br)cc1	?	-13.6	-2.8%	?	4.0%	10µM*
C(=NNC1=NCCN1)c1ccnc2ccccc12	.	2.9	-2.2%	.	.	.
O=C(Nc1ccc(S(=O)(=O)N2CCOCC2)cc1)c1cc(-c2cc(Cl)ccc2O)n[nH]1	.	-64.6*	?	.	-0.1%	10µM*
Cc1cccc(N2CCN(C(=O)c3ccc(CS(=O)(=O)c4ccccc4C)o3)CC2C)c1 (stereo not given)	3.6%	-66.8*	4.5%	-22.5%	-11.5%	5.6%
Cc1ccc(CSc2nc(=O)c3c(C)cc(C)nc3n2C2CC2)cc1	-11.3%[46.1 µM]	-101.3*	?	.	.	.
CSc1cc2c(cc1C(F)(F)F)N(C(=O)Nc1cccnc1)CC2	.	.	-6.2%	.	.	.
CC(C)Cn1c(C(C)C)nc([N+](=O)[O-])c1Sc1ccc(Cl)cn1	3.3%	-3.6	?	-28.8%	-11.1%	?
COc1cccc(C(=O)N2CCN(CCCc3ccccc3)CC2)c1OC	?	?	?	-17.8%	7.1%	35.5µM*
COc1ccc(OC)c2sc(NC(=O)CCSc3ccccc3)nc12	.	-20.2	-24.7%	.	-7.8%	10µM*
C=CCn1c(SCC(=O)Nc2sccc2C(N)=O)nc2ccc(Cl)cc2c1=O	?	-81.9*	?	?	8.5%	7.94µM*
CC1CC2CCCC(O)=C2C(=O)O1 (stereo not given)	.	-60.6*	-27.3%	.	.	11.3%
Cc1ccc(C)c(N2CCN(S(=O)(=O)c3c(C(=O)N4CCC(C)CC4)c(C)n(C)c3C)CC2)c1	?	-24.9	-11.3%	.	.	.
